Measured values from PubChem BioAssay (NCI).
Compounds without any hit were thinned out: in the full panel of roughly 83,000, 20% have a hit.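 Cell lines were cultured in 96-well plates, exposed to a single compound concentration, and assessed for percent growth 48 hours later.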 A number with no mark means an inactive call. Activity calls are given as the source filed them. Rule for the calls: active = growth percent below 10; inactive = the rest.

Assays:
Experiment in all cases: NCI-60 one-dose screen, 48 h (100 = growth as untreated, 0 = no growth, -100 = all killed)
Settings in all cases: 10 µM unless noted
[1] = tested on: SK-MEL-2 melanoma
[2] = tested on: EKVX NSCLC
[3] = tested on: SN12C renal
[4] = tested on: UO-31 renal
[5] = tested on: TK-10 renal
[6] = tested on: ACHN renal
[7] = tested on: CAKI-1 renal
[8] = tested on: A498 renal
[9] = tested on: CCRF-CEM leukemia
[10] = tested on: MOLT-4 leukemia

Row | SMILES | growth [1] | growth [2] | growth [3] | growth [4] | growth [5] | growth [6] | growth [7] | growth [8] | growth [9] | growth [10]
1 | Fc1ccc(Nc2nc(Nc3ccc(-c4nc5ccccc5[nH]4)cc3)nc(N3CCCC3)n2)cc1 | 95.2% | 71.9% | 81.2% | 68.1% | 151% | 73.1% | 88% | 75.3% | 5.35% (active) | 48.2%
2 | Brc1cnc2[nH]cc(-c3nnc(-c4ccccc4)o3)c2c1 | 73.3% | 31.4% | 79.9% | 45.2% | 58.9% | 28.9% | 34.2% | 47% | 102% | 74.3%
3 | Cc1ccc(S(=O)(=O)Nc2ccc(-c3cc(-c4cccc(F)c4)c(C#N)c(N)n3)cc2)cc1 | 17.1% | 51.6% | 11.5% | -88.2% (active) | -70.8% (active) | -71.9% (active) | 10.9% | 68.1% | 7.69% (active) | 9.77% (active)
4 | CCSc1sc(-c2ccc(C)cc2)nc1[P+](c1ccccc1)(c1ccccc1)c1ccccc1 | -56.9% (active) | 6.99% (active) | 2.07% (active) | -33% (active) | -6.69% (active) | -44.8% (active) | -9.03% (active) | -46.1% (active) | 8.77% (active) | -48.8% (active)
5 | Cc1csc(Nc2nc(-c3ccc(Cl)cc3)nc(C(Cl)(Cl)Cl)n2)n1 | 112% | 76.6% | 94.1% | 84.8% | 100% | 49.5% | 78.1% | 85.2% | 90% | 84.4%
6 | CC1(C)CC[C@]2(CO)CC[C@]3(C)C(=CC[C@@H]4[C@@]5(C)CC[C@H](NCO)C(C)(C)[C@@H]5CC[C@]43C)[C@@H]2C1 | -38% (active) | 41% | -75.2% (active) | -58.9% (active) | 100% | -69.2% (active) | -71.9% (active) | 84.2% | 0.708% (active) | -19.7% (active)
7 | COc1cccc(-c2nn(-c3ccccc3)cc2-c2ccnc(NCCCNS(=O)(=O)c3ccc(Cl)cc3)c2)c1 | 47.1% | 64% | 49.3% | 22% | 52.3% | 38.6% | 49.1% | 42.3% | 21.4% | 14.8%
8 | Nc1c(C(=O)Nc2cccc3ccccc23)sc2nc3c(cc12)CCCC3 | 51.5% | 66.4% | 34.3% | 42% | 60.6% | 44.7% | 44.9% | 0.0449% (active) | 16.6% | 20.7%
9 | Cc1ccnc2c(OCc3ccccc3)cccc12 | 105% | 78.6% | 88.8% | 64.3% | 102% | 89.3% | 86.1% | 90.3% | 108% | 98%
10 | COc1cc(OC)c2c(c1)c1nc3cc(C)c(C)cc3nc1n2CCN(C)C | 103% | 89.2% | 82.1% | 74.1% | 182% | 84.3% | 69.7% | 105% | 79.6% | 73.2%
11 | COc1cccc(-c2nn(-c3ccccc3)cc2-c2ccnc(NCCNS(=O)(=O)c3ccc(C(F)(F)F)cc3)c2)c1 | -11.3% (active) | 29.4% | -36.1% (active) | 11.7% | 27.3% | 8.66% (active) | 16.8% | 4.35% (active) | 8.23% (active) | -16.7% (active)
12 | CC(C)(C)n1cc(-c2ccnc(NCCCNS(=O)(=O)c3ccc(Cl)cc3)c2)c(-c2cccc(F)c2)n1 | 88.4% | 56.2% | 73.9% | 66.5% | 111% | 80.8% | 77.9% | 108% | 66.7% | 55.1%
13 | COc1cc(-c2cc3cc(O)ccc3oc2=O)cc(OC)c1OC | 92.7% | 78.7% | 93.6% | 66.7% | 104% | 81.8% | 84.6% | 100% | 94.5% | 94.2%
14 | CC(c1ccccc1)N1C(=O)C(C2SC(=S)N(C(C)c3ccccc3)C2=O)SC1=S (stereo not given) | 101% | 94.4% | 85.5% | 66.5% | 106% | 74.4% | 66.6% | 106% | 54.1% | 78.8%
15 | COc1cccc(-c2nn(-c3ccccc3)cc2-c2ccnc(NCCCN)c2)c1 | 26.3% | 66.7% | 50.9% | 51.6% | 72.2% | 82.7% | 83.5% | 42.3% | 29.3% | 22.9%
16 | COCCNC1=C(Cl)C(=O)c2ccccc2C1=O | 103% | 108% | 95.2% | 115% | 138% | 104% | 116% | 81.3% | 99.7% | 108%
17 | O=C1c2cccc3cccc(c23)C(=O)N1CC#Cc1ccc2c3c(cccc13)C(=O)N(CCO)C2=O | 102% | 76.3% | 90.7% | 57.3% | 165% | 87.1% | 56.8% | 105% | 80.6% | 62.3%
